Experiment [1] is described as follows: compound effects on lung adenocarcinoma cell viability – A549, calcein-AM fluorescence, 48 h, basal, profiling panel (AID 1162). The note with it: higher = more signal.
Experiment [2] can be described thus: compound effects on differentiated 3T3-L1 adipocyte viability – cell-based, 3T3-L1 adipocytes, calcein-AM fluorescence, 48 h, basal, profiling panel (AID 1163). The note with it: 3T3-L1 adipocytes viability, higher = more signal.
The nature of experiment [3]: compound effects on hepatocellular carcinoma cell viability – HepG2, calcein-AM fluorescence, 48 h, basal, profiling panel (AID 1164). The note with it: higher = more signal.
A short description of experiment [4]: compound effects on multiple myeloma cell viability – MM1S, calcein-AM fluorescence, 48 h, basal, profiling panel (AID 1165).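 Also: viability of MM1S multiple myeloma cells under basal unstimulated conditions.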 The note with it: higher = more signal.
The nature of experiment [5]: calcein-AM signal in unstimulated myeloma cells – cell-based, calcein-AM fluorescence, 48 h, PK04 Diversity Set, profiling panel (AID 1166).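 Also: cells grown under basal conditions without added stimulus.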 The note with it: RPMI8226 myeloma viability, higher = more signal.
Experiment [6] is described as follows: JC-1 mitochondrial signal, unstimulated HepG2 cells – cell-based, JC-1 fluorescence, 24 h, 100 nL compound, profiling panel (AID 1167). The note with it: HepG2 mitochondrial potential, higher = more signal.
The nature of experiment [7]: JC-1 mitochondrial signal, unstimulated adipocytes – cell-based, JC-1 fluorescence, 3T3-L1 adipocytes, 24 h, 100 nL compound, profiling panel (AID 1168). The note with it: JC-1 mitochondrial fluorescence, higher = more signal, called active from +8 up or from −8 down.
Experiment [8] in a line: JC-1 mitochondrial signal, unstimulated myeloma cells – cell-based, JC-1 fluorescence, RPMI8226, 24 h, 100 nL compound, profiling panel (AID 1169). The note with it: JC-1 mitochondrial potential fluorescence, higher = more signal.
The nature of experiment [9]: JC-1 mitochondrial signal, unstimulated MM1S myeloma – cell-based, JC-1 fluorescence, 24 h, 100 nL compound, profiling panel (AID 1170). The note with it: MM1S mitochondrial potential, higher = more signal.
Experiment [10] is described as follows: resazurin metabolic signal in A549 cells – cell-based, resazurin fluorescence, 24 h, PK04 Diversity Set, profiling panel (AID 1171). The note with it: A549 viability, higher = more signal, called active from +8 up or from −8 down.

These results are taken from PubChem BioAssay.

The structures appear in SMILES notation. Active and inactive are the calls of the source.
Also: test concentration not given here.

Consider `COc1ccc([Si](C)(C)[C@H]2[C@H](CCO)O[C@@]3(C(=O)N(C)c4c(Br)cc(C)cc43)[C@@H]2C)cc1`, for which the z-score in [1] is -4.21; in experiment [2] it was -1.8; in experiment [3], -4.77; in [4], -2.69; in [5] it was -4.31; in experiment [6], -2.21. For the same compound, the z-score in [7] is 0.343 (inactive); in experiment [8], -1.05; in experiment [9], -2.29; in experiment [10], -6.97 (inactive).
On to `[N-]=[N+]=NCc1ccccc1C[C@]1(C(=O)O)N=C(c2ccc(OCCCO)cc2)O[C@H]1c1ccccc1N=[N+]=[N-]`, for which the z-score in experiment [1] was -0.882; in [2], 1.09; in [3] it was -0.826; in experiment [4] it was -2.06; in experiment [5], -3.85; in [6], -1.93. Also, the z-score in [7] was -0.456 (inactive); in [8], -1.05; in experiment [9] it was -0.887; in [10], -1.77 (inactive).
As to `CCOC(=O)C[C@H]1[C@H](OC(=O)c2ccc(C(=O)c3ccccc3)cc2)[C@@H](NC(=O)c2ccc(-c3ccccc3)cc2)c2cc(OCCCO)ccc2N1C(=O)c1ccccc1`, the z-score in [1] is -0.56; in experiment [2], 0.734; in [3], 0.2; in experiment [4], -0.821; in [5] it was 0.134; in experiment [6], 1. Moreover, the z-score in [7] was -0.136 (inactive); in [8], 0.884; in experiment [9], -0.117; in experiment [10], -0.31 (inactive).
In the case of `C=CCC(OC(C)=O)[C@@H]1[C@@H](N(Cc2cccc3ccccc23)C(=O)c2ccc(-c3ccccc3)cc2)c2cc(OCCCO)ccc2N1C(=O)Cc1ccc(OC)cc1` (stereo not given in full), the z-score was 1.29 in experiment [1]; 1.66 in [2]; 0.68 in experiment [3]; -0.169 in experiment [4]; 0.516 in [5]; 2.05 in experiment [6]. Besides, the z-score is 0.324 (inactive) in experiment [7], -0.217 in experiment [8], -0.179 in experiment [9] and 1.54 (inactive) in experiment [10].
For `CC(C)C(CO)N1C(=O)[C@@H]2[C@H]3C(=O)OCC=C[C@H]3OC23C=CCN(C(C)C)C(=O)[C@@H]13` (stereo not given in full), the z-score is -0.368 in experiment [1]; 0.877 in experiment [2]; -0.185 in [3]; -0.181 in [4]; 0.642 in [5]; -0.304 in experiment [6]. Moreover, the z-score was 0.148 (inactive) in [7], -0.0287 in experiment [8], -0.0116 in experiment [9] and 0.711 (inactive) in [10].
`CCCC=C(CCC)[C@@H](NC(=O)Oc1ccc(F)cc1)c1ccc(C(=O)OC)cc1`: the z-score is -1.33 in [1]; -0.609 in experiment [2]; 0.0049 in experiment [3]; -1.43 in [4]; -2.42 in experiment [5]; 6.8 in [6]. Moreover, the z-score in experiment [7] is 0.261 (inactive); in experiment [8], -0.754; in experiment [9], -1.44; in experiment [10], 0.717 (inactive).
`CCOC(=O)C[C@H]1[C@H](OC(=O)Cc2ccc3c(c2)OCO3)[C@@H](NC(=O)c2ccc(-c3ccccc3)cc2)c2cc(OCCCO)ccc2N1C(=O)Cc1ccc(OC)cc1`: the z-score is 2.24 in experiment [1]; 0.53 in experiment [2]; 1.09 in [3]; 0.704 in [4]; 1.1 in [5]; 2.33 in [6]. Further, the z-score in experiment [7] was 0.242 (inactive); in experiment [8] it was 0.679; in experiment [9], -1.03; in experiment [10], -0.0841 (inactive).
As to `CN(C)C(=O)[C@@]1(Cc2ccccc2CN=[N+]=[N-])N=C(c2ccc(OCCCO)cc2)O[C@H]1c1ccccc1`, the z-score in experiment [1] is -0.62; in experiment [2] it was -0.476; in [3], -1.18; in experiment [4], -3.03; in experiment [5] it was -3.94; in experiment [6] it was -0.807. Moreover, the z-score in experiment [7] was -0.215 (inactive); in [8], -0.988; in [9], -2.52; in [10], -0.325 (inactive).
On to `O=C1C2C=CC(C(O)C3CCCCC3)N(Nc3ccc([N+](=O)[O-])cc3)C2C(=O)N1c1ccccc1` (stereo not given), for which the z-score in experiment [1] was -0.0334; in experiment [2], 0.652; in experiment [3] it was -0.0914; in [4], -0.157; in [5] it was -1.24; in [6], -0.876. Moreover, the z-score was -2.66 (inactive) in [7], -0.143 in experiment [8], 0.507 in [9] and -1.06 (inactive) in [10].
With `NC(=O)[C@@H]1[C@H]2C(=O)O[C@H](c3ccccc3)[C@H](c3ccccc3)N2[C@H](c2ccc(O)cc2)[C@@]12C(=O)Nc1ccc(C#CC3(O)CCCCCC3)cc12`, the z-score in experiment [1] was 0.735; in experiment [2], -0.0487; in experiment [3], 0.338; in experiment [4], -1.44; in experiment [5], -0.482; in experiment [6], -0.717. For the same compound, the z-score in experiment [7] was -0.928 (inactive); in [8] it was -0.566; in experiment [9] it was -0.0259; in experiment [10] it was 0.399 (inactive).
Turning to `C=CCNC(=O)[C@H]1[C@@H]2C(=O)O[C@@H](c3ccccc3)[C@@H](c3ccccc3)N2[C@@H](c2ccc(OCCO)cc2)[C@]12C(=O)N(C(=O)OCCOC)c1ccccc12`, the z-score in experiment [1] is 0.111; in [2], 1.47; in [3], -0.109; in experiment [4], -0.472; in experiment [5], -2.66; in experiment [6] it was 1.34. In addition, the z-score in experiment [7] is 0.131 (inactive); in [8], -0.562; in [9], 0.465; in experiment [10], -0.918 (inactive).
With `COc1ccc(C(=O)Nc2ccc(CN3C(=O)[C@@]4(O[C@@H](CCn5cc([C@H](O)c6ccccc6)nn5)[C@H]([Si](C)(C)c5ccc(OC)cc5)[C@H]4C)c4ccccc43)cc2)cc1`, the z-score was -0.443 in experiment [1]; -0.196 in experiment [2]; -4.62 in experiment [3]; -2.72 in experiment [4]; -3.02 in experiment [5]; 1.73 in experiment [6]. The z-score in experiment [7] is 1.17 (inactive); in [8], -1.1; in experiment [9] it was -2.26; in [10], -1.15 (inactive).
On to `O=C1c2ccccc2[C@](Cc2ccccc2I)(C(=O)NC2CC2)[C@H](c2ccc(CO)cc2)N1Cc1ccccc1`, for which the z-score in experiment [1] is 0.465; in experiment [2], -0.241; in experiment [3], -0.236; in [4], -0.349; in [5] it was -0.253; in [6], 0.478. Besides, the z-score in experiment [7] is 0.174 (inactive); in experiment [8] it was -0.679; in experiment [9] it was 0.00466; in experiment [10], 1.47 (inactive).
For `COC(=O)C(CC#Cc1ccc2c(c1)[C@]1(C(=O)N2)[C@H](C(=O)O)[C@H]2C(=O)O[C@H](c3ccccc3)[C@H](c3ccccc3)N2[C@@H]1c1ccc(O)cc1)C(=O)OC`, the z-score was -0.389 in [1]; -0.405 in [2]; 0.0982 in experiment [3]; -0.0724 in [4]; -0.263 in [5]; -2.08 in experiment [6]. Further, the z-score in experiment [7] is -0.269 (inactive); in experiment [8] it was -0.28; in experiment [9] it was -0.331; in experiment [10], 0.831 (inactive).
With `O=C(NCC(F)(F)F)[C@@H]1c2ccccc2C(=O)N(C2CCCCC2)[C@H]1c1ccc(CO)cc1`, the z-score is 0.216 in experiment [1]; 0.48 in [2]; 0.354 in experiment [3]; -0.515 in experiment [4]; 0.597 in [5]; 0.912 in [6]. For the same compound, the z-score was -1.29 (inactive) in [7], 0.329 in experiment [8], 1.67 in [9] and 1.21 (inactive) in experiment [10].
